Rows were chosen to be rich in hits. Some 3.9% of all compounds tested hit in one or more screens of this group.
BoNT-F LC inh: blocks Botulinum neurotoxin F light chain protease; 360,000 tested, 0.22% active; Multiplex microsphere protease cleavage assay, flow cytometry; inhibition, % at 10 µM; in the data active = inhibition above about 35%, passing the limit was not always enough; inconclusive = no clear call, values can overlap the other calls
BoNT A protease: BoNT A light chain protease inhibition; multiplex microsphere protease substrate cleavage, flow cytometry; inhibition, % at 10 µM; AID 588499; 360,000 tested, 0.17% active
VHR inh abs: DUSP3 (human) phosphatase inhibition; recombinant VHR phosphatase, pNPP absorbance; inhibition, % at 13.3 µM; P51452; AID 1654; 290,000 tested, 0.52% active; in the data active = inhibition above about 50%
Target sequence (P51452 whole entry, looked up): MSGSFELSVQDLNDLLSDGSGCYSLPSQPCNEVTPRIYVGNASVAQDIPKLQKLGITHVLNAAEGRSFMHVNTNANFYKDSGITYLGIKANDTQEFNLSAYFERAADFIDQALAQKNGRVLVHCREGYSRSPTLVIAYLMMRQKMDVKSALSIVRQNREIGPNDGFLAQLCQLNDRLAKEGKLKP
Anthrax LF prot: anthrax lethal factor protease inhibition; AID 588501; 360,000 tested, 0.12% active; inhibition, % at 10 µM; multiplex microsphere protease cleavage assay, LF; P15917
Autofluor counter: flagged as autofluorescent in microsphere protease counterscreen. compound autofluorescence counterscreen, microsphere flow cytometry; active compounds read high. fluorescence intensity (no concentration beside the values). 360,000 tested, 3.1% active. AID 624483; in the data active = fluorescence intensity above about 16000; inconclusive = no clear call, values can overlap the other calls
SARS 3CLpro inh: SARS-CoV 3CLpro protease inhibition | P0C6X7 | recombinant SARS-CoV 3CLpro, quenched FRET peptide cleavage | inhibition, % at 6 µM | 290,000 tested, 0.14% active; in the data active = inhibition above about 12%
A number is an active result. Rule as the data show it, unless noted: active = inhibition above about 30%; inconclusive = no clear call, values can overlap the other calls; inactive = below that.

Results for CCN(C(=O)CSc1nc2cc(C(=O)OC)ccc2c(=O)n1Cc1ccco1)c1cccc(C)c1 ?
BoNT-F LC inh: inactive; BoNT A protease: inactive; VHR inh abs: inactive; Anthrax LF prot: inactive; Autofluor counter: 16983; SARS 3CLpro inh: inactive

Results for COc1ccc2oc(C(=O)OCC(=O)Nc3ccc(C(=O)N(C)C)cc3)c(C)c2c1 ?
BoNT-F LC inh: inactive; BoNT A protease: inactive; VHR inh abs: inactive; Anthrax LF prot: inactive; Autofluor counter: inactive; SARS 3CLpro inh: inactive

What do the screens show for `COc1ccc(OC)c(C2=Nn3c(nnc3-c3ccco3)SC2)c1`?
BoNT-F LC inh: inactive; BoNT A protease: inactive; VHR inh abs: inactive; Anthrax LF prot: inactive; Autofluor counter: inactive; SARS 3CLpro inh: inactive

Results for O=C(CCC(=O)N1CCN(S(=O)(=O)c2ccccc2)CC1)c1cccs1 ?
BoNT-F LC inh: inactive; BoNT A protease: inconclusive; VHR inh abs: inactive; Anthrax LF prot: inactive; Autofluor counter: 20748; SARS 3CLpro inh: inactive

What do the screens show for `C/C(CC(=O)Nc1ccc2c(c1)OCO2)=N\NC(=O)OC(C)(C)C`?
BoNT-F LC inh: 42; BoNT A protease: inactive; VHR inh abs: inactive; Anthrax LF prot: inactive; Autofluor counter: inactive; SARS 3CLpro inh: inactive

Results for CCOC(=O)C1(C)CCN1C(=O)c1cc(OC)ccc1Br (stereo not given) ?
BoNT-F LC inh: inactive; BoNT A protease: inactive; Anthrax LF prot: inactive; Autofluor counter: inactive

Results for CCN1C(=O)[C@H]2[C@@H](c3ccc(SC4CCCCC4)c(OC)c3)N3CCCC[C@@]3(C(=O)OC)[C@H]2C1=O ?
BoNT-F LC inh: inactive; BoNT A protease: inactive; Anthrax LF prot: inactive; Autofluor counter: inactive

Results for O=P(Nc1cccnc1)(Oc1ccccc1Cl)Oc1ccccc1Cl ?
BoNT-F LC inh: 86.0; BoNT A protease: inactive; VHR inh abs: inactive; Anthrax LF prot: 30.5; Autofluor counter: inactive; SARS 3CLpro inh: inactive

How did Cc1cc(C)n2nc(-c3sccc3-n3cccc3)cc2n1 do in these assays?
BoNT-F LC inh: inactive; BoNT A protease: inactive; VHR inh abs: inactive; Anthrax LF prot: inactive; Autofluor counter: inactive; SARS 3CLpro inh: inactive

What do the screens show for `CC(O)(CS(=O)(=O)c1ccccc1)C(=O)Nc1cccc(C(F)(F)F)c1` (stereo not given)?
BoNT-F LC inh: inactive; BoNT A protease: inactive; VHR inh abs: inactive; Anthrax LF prot: inactive; Autofluor counter: 21019; SARS 3CLpro inh: inactive

What do the screens show for `Cc1ccc(O)c(NC(=S)NC(=O)c2ccccc2Cl)c1`?
BoNT-F LC inh: 38; BoNT A protease: inactive; VHR inh abs: inactive; Anthrax LF prot: inactive; Autofluor counter: inactive; SARS 3CLpro inh: inactive

Results for CN(C)c1ccc(CN(C(=O)COc2ccccc2)C2CCS(=O)(=O)C2)cc1 (stereo not given) ?
BoNT-F LC inh: inactive; BoNT A protease: inactive; VHR inh abs: inactive; Anthrax LF prot: inactive; Autofluor counter: 16811; SARS 3CLpro inh: inactive

Results for Cc1ccc(CNC(=O)CSc2nc3ccsc3c(=O)n2NC(=O)c2ccccc2)cc1 ?
BoNT-F LC inh: inactive; BoNT A protease: inactive; VHR inh abs: inactive; Anthrax LF prot: inactive; Autofluor counter: 23505; SARS 3CLpro inh: inactive

What do the screens show for `CCOCCn1c(CN2CCCC(C)C2)nc2c1c(=O)n(C)c(=O)n2C` (stereo not given)?
BoNT-F LC inh: inactive; BoNT A protease: inactive; VHR inh abs: inactive; Anthrax LF prot: inactive; Autofluor counter: inactive

How did COc1ccccc1C1CC(c2ccc(NS(C)(=O)=O)cc2)=NN1S(=O)(=O)c1ccccc1 (stereo not given) do in these assays?
BoNT-F LC inh: inactive; BoNT A protease: inactive; VHR inh abs: inactive; Anthrax LF prot: inactive; Autofluor counter: inactive; SARS 3CLpro inh: inactive

Results for CCOc1ccc(N(Cc2cc3ccc(C)cc3[nH]c2=O)S(C)(=O)=O)cc1 ?
BoNT-F LC inh: inactive; BoNT A protease: inactive; VHR inh abs: inactive; Anthrax LF prot: inactive; Autofluor counter: 22539; SARS 3CLpro inh: inactive

What do the screens show for `N#Cc1cnn(Cc2ccccc2)c1/N=C/N1CCOCC1`?
BoNT-F LC inh: inactive; BoNT A protease: inactive; VHR inh abs: inactive; Anthrax LF prot: inactive; Autofluor counter: inactive; SARS 3CLpro inh: inactive

How did Cc1nc(N2CCN(c3ccccc3)CC2)nc2c1C(=O)CC(C)C2 (stereo not given) do in these assays?
BoNT-F LC inh: inactive; BoNT A protease: inactive; VHR inh abs: inactive; Anthrax LF prot: inactive; Autofluor counter: 21996; SARS 3CLpro inh: inactive

How did Cn1nnnc1SCC(=O)NCc1cccc(C(=O)O)c1 do in these assays?
BoNT-F LC inh: inactive; BoNT A protease: inconclusive; VHR inh abs: inactive; Anthrax LF prot: inactive; Autofluor counter: 20029; SARS 3CLpro inh: inactive

Results for O=C(OCC#CCSc1nnc(-c2cccc3ccccc23)o1)c1ccco1 ?
BoNT-F LC inh: inactive; BoNT A protease: inconclusive; VHR inh abs: inactive; Anthrax LF prot: inactive; Autofluor counter: 20284; SARS 3CLpro inh: inactive

What do the screens show for `CC(C)C[C@@H]1CN(CCCC[C@H]2CNC(=O)C(=O)N2CCC2CCCCC2)C(=O)C(=O)N1Cc1ccccc1`?
BoNT-F LC inh: inactive; BoNT A protease: inactive; Anthrax LF prot: inactive; Autofluor counter: inactive

What do the screens show for `CCN1CCCC1CNC(=O)c1cn(C)c2ccc(S(=O)(=O)N3CCCCCC3)cc2c1=O` (stereo not given)?
BoNT-F LC inh: inactive; BoNT A protease: inactive; VHR inh abs: 50.8; Anthrax LF prot: inactive; Autofluor counter: inactive; SARS 3CLpro inh: inactive

Results for CC(=O)Nc1nc2[nH]ccc2c(=O)[nH]1 ?
BoNT-F LC inh: inactive; BoNT A protease: inactive; Anthrax LF prot: inactive; Autofluor counter: inactive

What do the screens show for `Cc1ccccc1S(=O)(=O)NC(=O)C1(C)CCN1C(=O)COc1ccc(Cl)cc1` (stereo not given)?
BoNT-F LC inh: inactive; BoNT A protease: inactive; Anthrax LF prot: inactive; Autofluor counter: inactive

How did CC(C)(C)OC(=O)N1CCC(C(=O)Nc2cccc(C(=O)NCc3ccccc3)c2)CC1 do in these assays?
BoNT-F LC inh: inactive; BoNT A protease: inactive; Anthrax LF prot: inactive; Autofluor counter: inactive

What do the screens show for `O=C(Cn1cc([N+](=O)[O-])cn1)Nc1ccn(Cc2c(F)c(F)c(F)c(F)c2F)n1`?
BoNT-F LC inh: inactive; BoNT A protease: inactive; VHR inh abs: inactive; Anthrax LF prot: inactive; Autofluor counter: 22598; SARS 3CLpro inh: inactive

How did CCc1ccc2nc3sc(C(=O)N4CCc5ccccc54)c(N)c3cc2c1 do in these assays?
VHR inh abs: inactive; SARS 3CLpro inh: inactive

What do the screens show for `CC1CCCCN1S(=O)(=O)c1ccc([N+](=O)[O-])cc1` (stereo not given)?
BoNT-F LC inh: inconclusive; BoNT A protease: inactive; VHR inh abs: inactive; Anthrax LF prot: inactive; Autofluor counter: inactive; SARS 3CLpro inh: inactive

Results for Cc1cc(C)n(-c2ccc(Cl)c(C(=O)O)c2)n1 ?
BoNT-F LC inh: inactive; BoNT A protease: inactive; VHR inh abs: inactive; Anthrax LF prot: inactive; Autofluor counter: inactive; SARS 3CLpro inh: inactive

How did CCn1c2c(c3cc(Br)ccc31)CCC/C2=N\O do in these assays?
BoNT-F LC inh: inactive; BoNT A protease: inactive; VHR inh abs: inactive; Anthrax LF prot: inactive; Autofluor counter: 29475; SARS 3CLpro inh: inactive
